# Screening data: PubChem BioAssay, The Scripps Research Institute Molecular Screening Center
# PRMT1 FP inh – inhibitors of human PRMT1; Q99873; recombinant PRMT1, activity-based probe fluorescence polarization; inhibition, % at 2.79 µM; actives 1.3% (n = 370,000);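 active = inhibition above about 21% made by adding two undisclosed values, limit read from the data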
# ABHD5-PLIN5 inh – ABHD5-PLIN5 protein interaction inhibition. Split G. princeps luciferase complementation, luminescence, 4 h. inhibition, % at 4 µM. actives 0.78% (n = 360,000). AID 602281;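 active = inhibition above the mean inhibition across every tested compound plus 3 SD, cut at about 22% in these data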
# NOD2 RIPK2 PPI – NOD2-RIPK2 protein interaction inhibition; actives 0.38% (n = 360,000); inhibition, % at 4.98 µM; CHO BLA complementation NOD2-RIPK2, CCF4 ratio; AID 624267; in the data active = inhibition above about 21%
# rCAG RNA binder – binds r(CAG) RNA repeats; AID 651821; inhibition, % at 3 µM; r(CAG) RNA repeat, TO-PRO-1 dye displacement fluorescence; actives 1.3% (n = 370,000);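 active = inhibition above the plate cutoff, the mean of all test compounds on that plate plus 3 SD, cut at about 35% in these data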;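 also: higher means more dye released from RNA so lower well fluorescence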
# TLR4 MyD88 comp – inhibitors of human TLR4-MyD88 binding; O00206+Q99836; HeLa CL3-4 TLR4/MyD88 BLA complementation, FRET ratio; inhibition, % at 8.4 µM; actives 0.18% (n = 200,000); in the data active = inhibition above about 25%
# TLR9-MyD88 block – TLR9-MyD88 interaction inhibition; actives 0.21% (n = 340,000); CHO BLA complementation TLR9-MyD88, CCF4 FRET ratio; Q9NR96+Q99836; inhibition, % at 4.98 µM;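 active = inhibition above the mean over all tested compounds plus 3 SD, cut at about 21% in these data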
# TLR9-MyD88 cf – TLR9-MyD88 interaction inhibition, confirmation. shares compounds with TLR9-MyD88 block. CHO TLR9/MyD88 BLA complementation, CCF4 FRET ratio. inhibition, % at 4.98 µM. actives 51% (n = 680);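 active = mean inhibition across three repeats above about 21% taken from the earlier screen, limit read from the data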;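 also: blue over green emission ratio reports constitutive TLR9 MyD88 association via BLA complementation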
# BLA counter-1 – non-selective beta-lactamase inhibitors in TLR9-MyD88 counter-screen; shares compounds with TLR9-MyD88 block; CHO-BLA cells, CCF4 FRET ratio, BLA reporter; inhibition, % at 4.98 µM; actives 7% (n = 680); AID 540251;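 active = mean inhibition above a 50% cutoff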;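 also: counterscreen of TLR9-MyD88 hits on CMV-driven BLA in CHO-K1 cells; higher means less blue over green ratio so more BLA blockade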
# TLR9 CHO tox – counter-screen for TLR9-MyD88 inhibitors: cytotoxicity in CHO cells; shares compounds with TLR9-MyD88 block; luminescence; inhibition, % at 4.98 µM; actives 39% (n = 680); AID 588336; in the data active = inhibition above about 11%
# ABHD5-PLIN5 conf – confirmation of human ABHD5-PLIN5 interaction inhibitors | inhibition, % at 4 µM | AID 651612 | actives 67% (n = 2,200) | shares compounds with ABHD5-PLIN5 inh | biochemical ABHD5-PLIN5 interaction, luminescence; in the data active = inhibition above about 23%
# HNF4 split-luc – counter-screen for ABHD5-PLIN5 inhibitors: HNF4 split-luciferase. actives 77% (n = 2,200). AID 651674. shares compounds with ABHD5-PLIN5 inh. HNF4 dimerization, luminescence, biochemical. inhibition, % at 4 µM;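 active = mean inhibition across replicate wells exceeding the computed hit threshold, cut at about 13% in these data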;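 also: light from luciferase halves that rejoin when HNF4 fusion proteins dimerize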
# NOD2-RIPK2 conf – NOD2-RIPK2 interaction inhibition confirmed | CHO cells, NOD2-RIPK2 BLA complementation, CCF4 FRET | actives 70% (n = 1,200) | shares compounds with NOD2 RIPK2 PPI | inhibition, % at 4.98 µM | AID 624370;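 active = mean inhibition across replicates above a set limit taken from the earlier primary screen, cut at about 21% in these data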
# BLA counter-2 – hits BLA reporter in NOD2-RIPK2 inhibitor counterscreen; actives 57% (n = 1,200); CHO BLA reporter, CCF4 FRET ratio; inhibition, % at 4.98 µM; shares compounds with NOD2 RIPK2 PPI;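 active = mean inhibition above the low-control mean inhibition plus three low-control SD, cut at about 11% in these data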
# Numbers stand for hits; 0 = inactive; - = no result given. Hits are enriched below; roughly 3.3% of the tested compounds scored in any of these assays.
SMILES,PRMT1 FP inh,ABHD5-PLIN5 inh,NOD2 RIPK2 PPI,rCAG RNA binder,TLR4 MyD88 comp,TLR9-MyD88 block,TLR9-MyD88 cf,BLA counter-1,TLR9 CHO tox,NOD2-RIPK2 conf,BLA counter-2,others
CCc1ccc(-n2c(=S)sc3c(=O)[nH]c(SCC(=O)NC4CCCCC4)nc32)cc1,0,0,0,0,-,0,-,-,-,-,-,
COc1ccc(C(=O)c2sc3nc(C)cc(-c4cccs4)c3c2N)cc1OC,0,0,61.3,0,0,41.0,24.8,0,0,50.0,60.3,
CCN1CCN(Cc2c(O)ccc3c2O/C(=C\c2ccccc2)C3=O)CC1,0,0,26.8,0,0,21.0,0,0,0,24.5,27.9,
CC(=O)Oc1cccc(N2C(=O)c3cccc4c([N+](=O)[O-])ccc(c34)C2=O)c1,0,0,45.1,0,-,42.3,47.2,0,94.3,63.1,67.0,
COc1cccc(C(=O)OCC(=O)NC23CC4CC(CC(C4)C2)C3)c1,0,0,0,0,-,0,-,-,-,-,-,
CN(c1ccccc1)c1ccc(/C=C/[N+](=O)[O-])cc1,0,87.9,74.7,0,0,25.8,27.8,0,81.2,88.6,28.7,
COc1ccc(Nc2cccccc2=O)cc1,0,0,0,0,0,0,-,-,-,-,-,
Cc1nc(N)sc1-c1csc(Nc2ccccc2)n1,0,0,0,0,0,0,-,-,-,-,-,
O=C(Nc1cccc([N+](=O)[O-])c1)c1ccc2nc(N3C(=O)CCC3=O)sc2c1,0,0,0,0,0,0,-,-,-,-,-,
CCOC(=O)COc1ccc2nsnc2c1,0,0,0,0,0,0,-,-,-,-,-,
NC(=O)/C(=N\OC(=O)c1ccco1)c1nc(-c2ccc(Br)cc2)cs1,0,0,21.4,0,0,36.5,0,0,0,43.3,21.7,
Cc1ccc(C(=O)O)cc1N1C(=O)c2cccc3c([N+](=O)[O-])ccc(c23)C1=O,22.5,0,56.2,0,-,29.0,25.6,0,0,45.2,38.6,
COc1ccc(OCC(=O)N2CCN(S(=O)(=O)c3ccc4c(c3)OCCO4)CC2)cc1,0,0,0,0,-,0,-,-,-,-,-,
N#Cc1c(C(F)(F)F)cc(-c2cccs2)nc1SCC(=O)O,0,0,0,0,-,0,-,-,-,-,-,
CCCCC1C(=O)N(c2ccccc2)N(c2ccc(O)cc2)C1=O (configuration not stated),0,96.6,67.8,0,-,28.7,0,0,81.5,29.1,0,ABHD5-PLIN5 conf=82.2;HNF4 split-luc=100.3
CS(=O)(=O)c1ncc(Cl)c(C(=O)Nc2ccc(OC(F)F)cc2)n1,-,75.0,73.0,-,-,42.4,45.1,0,97.1,-,-,ABHD5-PLIN5 conf=88.6;HNF4 split-luc=102.6
CCC1(C)NC(=O)N(CC(=O)Nc2sc3c(c2C(=O)OC)CCCCC3)C1=O (configuration not stated),0,0,0,0,0,0,-,-,-,-,-,
O=Nc1c(O)n(Cc2c(Cl)cccc2Cl)c2ccccc12,0,0,28.6,0,0,35.2,0,0,0,36.3,42.2,
COc1ccc(/C(C)=N/NC(=O)Cc2cc(=O)[nH][nH]2)cc1OC,0,-,-,0,-,-,-,-,-,-,-,
